From PubChem BioAssay (Tox21)
Records with an inconclusive call do not appear. A number with no mark means an inactive call. Unless noted, calls follow the shape of the dose curve; as a rule, active = well fitted curve in the direction sought with a large enough effect in the repeat runs; inconclusive = weak or mixed curves; inactive = no such curve, though single readings can be large; an effect the other way counts as inactive or inconclusive.

Target: Androgen receptor (Homo sapiens) (UniProt P10275)
Sequence (P10275 whole entry, looked up): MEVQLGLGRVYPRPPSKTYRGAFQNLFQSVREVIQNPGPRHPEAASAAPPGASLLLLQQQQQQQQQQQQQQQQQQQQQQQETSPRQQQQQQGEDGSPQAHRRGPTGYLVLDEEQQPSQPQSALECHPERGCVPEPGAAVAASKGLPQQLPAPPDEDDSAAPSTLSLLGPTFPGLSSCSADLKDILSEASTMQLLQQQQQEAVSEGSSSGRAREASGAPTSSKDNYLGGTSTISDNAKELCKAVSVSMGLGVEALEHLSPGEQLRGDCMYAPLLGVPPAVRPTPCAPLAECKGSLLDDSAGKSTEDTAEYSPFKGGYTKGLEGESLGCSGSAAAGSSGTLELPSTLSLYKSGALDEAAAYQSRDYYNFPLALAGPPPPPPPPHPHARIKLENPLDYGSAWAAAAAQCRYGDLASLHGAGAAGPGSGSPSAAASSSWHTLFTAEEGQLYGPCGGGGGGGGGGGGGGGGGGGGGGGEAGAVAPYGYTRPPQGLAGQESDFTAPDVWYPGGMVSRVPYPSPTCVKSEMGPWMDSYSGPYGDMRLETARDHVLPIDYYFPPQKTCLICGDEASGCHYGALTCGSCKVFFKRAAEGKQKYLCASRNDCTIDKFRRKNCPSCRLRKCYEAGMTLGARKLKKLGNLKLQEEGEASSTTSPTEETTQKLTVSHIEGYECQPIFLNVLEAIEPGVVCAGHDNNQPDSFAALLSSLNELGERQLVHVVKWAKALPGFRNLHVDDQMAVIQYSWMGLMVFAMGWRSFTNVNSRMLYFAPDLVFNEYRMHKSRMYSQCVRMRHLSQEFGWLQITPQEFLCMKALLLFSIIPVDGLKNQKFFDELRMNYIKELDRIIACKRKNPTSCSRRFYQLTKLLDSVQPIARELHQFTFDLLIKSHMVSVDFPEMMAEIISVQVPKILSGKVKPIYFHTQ
Test: qHTS assay to identify small molecule antagonists of the androgen receptor (AR) signaling pathway using the MDA cell line in the presence of 0.5 nM R1881 (AID 1259243); also: nearly all actives have a fitted effect of over 50% in size
Details: MDA-kb2 MMTV-luciferase, R1881 0.5 nM, 16 h; series mostly up to 42.5 µM; activity, negative = inhibition: at the top concentration
Summary of the method: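 Luminescence from an AR/GR-responsive MMTV-luciferase construct in MDA-kb2 breast carcinoma cells, read 30 min after ONE-Glo, following 16 hr co-treatment with compounds and 0.5 nM R1881.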
% is scaled to controls: 0 for no effect and ±100 for the full control effect.

Structure (SMILES)	activity, negative = inhibition
CCNC(=O)/C=C/c1cccc(Br)c1	1.25%
O=S(=O)(O)SSS(=O)(=O)O	0.543% [at 92.4 µM]
CC(C)COC(=O)COc1ccc(Cl)cc1Cl	0.65% [at 92.4 µM]
Nc1ccc(S(=O)(=O)Nc2ccccn2)cc1	9.39%
CCCCCCCCCCCCCCCCCCN(C)C	14.9%
C=CCOCC(O)CCl (stereo not given)	-2.53% [at 92.4 µM]
Nc1cc(C(=O)O)ccc1Cl	0.0256% [at 92.4 µM]
O=C(O)c1ccccc1C(=O)OCc1ccccc1	24.5% [at 92.4 µM]
COc1cc([N+](=O)[O-])ccc1N	-19.5% [at 92.4 µM]
O=c1[nH]c(=O)c2ccccc2o1	1.52%

Target: Estrogen receptor (Homo sapiens) (UniProt P03372)
Sequence (P03372 whole entry, looked up): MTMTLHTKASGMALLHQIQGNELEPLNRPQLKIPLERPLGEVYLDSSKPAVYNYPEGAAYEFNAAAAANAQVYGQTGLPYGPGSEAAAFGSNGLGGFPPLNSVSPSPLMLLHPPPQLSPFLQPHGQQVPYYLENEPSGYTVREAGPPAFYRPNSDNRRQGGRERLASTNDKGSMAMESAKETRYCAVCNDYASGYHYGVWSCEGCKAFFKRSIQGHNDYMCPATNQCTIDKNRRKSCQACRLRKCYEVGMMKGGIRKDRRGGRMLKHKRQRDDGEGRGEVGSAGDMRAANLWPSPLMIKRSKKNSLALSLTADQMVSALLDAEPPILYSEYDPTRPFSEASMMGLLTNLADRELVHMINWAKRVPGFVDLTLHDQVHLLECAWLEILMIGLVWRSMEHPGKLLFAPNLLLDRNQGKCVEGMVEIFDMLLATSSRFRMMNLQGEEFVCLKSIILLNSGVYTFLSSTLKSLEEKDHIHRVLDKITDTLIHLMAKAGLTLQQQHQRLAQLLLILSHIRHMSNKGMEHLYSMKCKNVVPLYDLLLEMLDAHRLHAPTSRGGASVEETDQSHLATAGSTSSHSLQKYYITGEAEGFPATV
Test: qHTS assay to identify small molecule antagonists of the estrogen receptor alpha (ER-alpha) signaling pathway using the BG1 cell line in the presence of 0.1 nM 17-beta-estradiol (AID 1259244); also: nearly all actives have a fitted effect of over 50% in size
Details: VM7Luc4E2 (BG1) ERE-luciferase, antagonist mode, 0.1 nM E2, 22 h; series mostly up to 92.4 µM; activity change, negative = inhibition: at the top concentration
Summary of the method: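 Luciferase signal from VM7Luc4E2 ERE-reporter cells, co-dosed with test compound and 0.1 nM final 17beta-estradiol for 22 h, read with ONE-Glo.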

Structure (SMILES)	activity change, negative = inhibition
CCCCCCCC/C=C\CCCCCCCC(=O)OC[C@@H](O)[C@H]1OC[C@H](O)[C@H]1O	5.18%
COc1ccc(NS(=O)(=O)c2ccc(N)cc2)nn1	1.09% [at 42.5 µM]
CC(C)CCO	17.5%
CCS(=O)(=O)CCn1c([N+](=O)[O-])cnc1C	-9.26% [at 42.5 µM]
O=C(O)CCNC(=O)c1ccccc1	2.58% [at 42.5 µM]
Cc1ccccc1C(=O)N1CC/C(=N\OS(=O)(=O)O)c2ccc(Cl)cc21	-12.2% [at 42.5 µM]
CNC(=O)C(c1ccccc1)c1ccccc1	-2.8%
CCCCCN(CCCOC)C(=O)C(CCC(=O)O)NC(=O)c1ccc(Cl)c(Cl)c1 (stereo not given)	7.56% [at 42.5 µM]
NS(=O)(=O)c1ccc(Cl)c(S(N)(=O)=O)c1	-4.96% [at 42.5 µM]
COC(=O)CCC(=O)O	-20.2%
CCCCCCCCCCCCCCCCCCN(C)C	-5.94% [at 42.5 µM]
CC(=O)OCC(=O)[C@@]1(O)[C@H](OC(C)=O)C[C@H]2[C@@H]3CCC4=CC(=O)C=C[C@]4(C)[C@@]3(F)[C@@H](O)C[C@@]21C	18.1% [at 42.5 µM]
Nc1cc(C(=O)O)ccc1Cl	1.5%
O=C(O)c1ccccc1C(=O)OCc1ccccc1	39.9%
COc1cc([N+](=O)[O-])ccc1N	0.364%
O=S1(=O)CCCC1	0%

System: not listed separately
Test: qHTS assay to identify small molecule phospholipidosis (PLD) inducers (AID 1259344; active = well fitted curve in the direction sought with a large enough effect; an effect the other way counts as inactive or inconclusive)
Details: HepG2 phospholipidosis, LipidTOX Red imaging, 24 h; series mostly up to 38.3 µM; PLD induction: at the top concentration
Summary of the method: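 Cells (HepG2, 900 per well) attach for 4 h, receive LipidTOX Red and compound together, incubate 24 h at 37 C, are fixed 30 min with paraformaldehyde/Hoechst, then imaged at one site per well.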

Structure (SMILES)	PLD induction
CCCCCCCC/C=C\CCCCCCCC(=O)OC[C@@H](O)[C@H]1OC[C@H](O)[C@H]1O	-1.48%
COc1ccc(NS(=O)(=O)c2ccc(N)cc2)nn1	-0.819% [at 15.5 µM]
CCS(=O)(=O)CCn1c([N+](=O)[O-])cnc1C	-0.038% [at 15.5 µM]
O=C(O)CCNC(=O)c1ccccc1	-0.0726%
Cc1ccccc1C(=O)N1CC/C(=N\OS(=O)(=O)O)c2ccc(Cl)cc21	-2.19% [at 7.66 µM]
CCNC(=O)/C=C/c1cccc(Br)c1	-0.372%
NS(=O)(=O)c1ccc(Cl)c(S(N)(=O)=O)c1	-0.244%
Nc1ccc(S(=O)(=O)Nc2ccccn2)cc1	-0.47% [at 15.5 µM]
O=C(O)Cc1cccc(-c2cc(CCCCCCc3ccc(O[C@H]4O[C@H](CO)[C@@H](O)[C@H](O)[C@@H]4O)c(-c4cccc(CC(=O)O)c4)c3)ccc2O[C@H]2O[C@H](CO)[C@@H](O)[C@H](O)[C@@H]2O)c1	-1.79%
NS(=O)(=O)c1cc2c(cc1Cl)NC(CC1CCCC1)NS2(=O)=O (stereo not given)	-0.924% [at 15.5 µM]
CC(=O)OCC(=O)[C@@]1(O)[C@H](OC(C)=O)C[C@H]2[C@@H]3CCC4=CC(=O)C=C[C@]4(C)[C@@]3(F)[C@@H](O)C[C@@]21C	1.8%
C[C@@H]1C[C@H]2[C@@H]3C[C@H](F)C4=CC(=O)C=C[C@]4(C)[C@@]3(F)[C@@H](O)C[C@]2(C)[C@@]1(O)C(=O)CO	6.38% [at 15.5 µM]
O=c1[nH]c(=O)c2ccccc2o1	-0.295%

System: not listed separately
Test: qHTS assay to identify small molecule HDAC inhibitors (AID 1259364);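 also: wild-type HCT-116 cells with endogenous class I/II HDAC activity; top concentration of the series differs between compounds; nearly all actives have a fitted effect of over 45% in size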
Details: HCT-116 HDAC-Glo I/II luminescence, 2 h; series mostly up to 92.4 µM; activity change, negative = inhibition: at the top concentration
Summary of the method: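 HCT-116 wt cells, 1,500/well, overnight attach. Compounds (DMSO) 2 h, 37 °C. HDAC-Glo I/II, 30 min RT. Luminescence.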

Structure (SMILES)	activity change, negative = inhibition
CCCCCCCC/C=C\CCCCCCCC(=O)OC[C@@H](O)[C@H]1OC[C@H](O)[C@H]1O	2.9%
COc1ccc(NS(=O)(=O)c2ccc(N)cc2)nn1	0.666% [at 42.5 µM]
CC(C)CCO	7.07%
CCS(=O)(=O)CCn1c([N+](=O)[O-])cnc1C	8.19% [at 42.5 µM]
O=C(O)CCNC(=O)c1ccccc1	-3.52% [at 42.5 µM]
C=C[Si](C)(C)O[Si](C)(C)C=C	1.58%
Cc1ccccc1C(=O)N1CC/C(=N\OS(=O)(=O)O)c2ccc(Cl)cc21	1.04% [at 42.5 µM]
COc1ccc(N=Nc2cc(C)c(N=Nc3ccc(S(=O)(=O)O)cc3)cc2OC)cc1	-7.93%
CCCCCCCC[Si](OCC)(OCC)OCC	6.07%
CNC(=O)C(c1ccccc1)c1ccccc1	0.147%
CCCCCN(CCCOC)C(=O)C(CCC(=O)O)NC(=O)c1ccc(Cl)c(Cl)c1 (stereo not given)	0.274% [at 42.5 µM]
C[C@H](CCC(=O)NCC(=O)O)[C@H]1CC[C@H]2[C@@H]3[C@H](O)C[C@@H]4C[C@H](O)CC[C@]4(C)[C@H]3C[C@H](O)[C@]12C	2.3%
NC(Cc1c[nH]c2ccccc12)C(=O)O (stereo not given)	-2.4% [at 42.5 µM]
O=S(=O)(O)SSS(=O)(=O)O	6.62%
NS(=O)(=O)c1ccc(Cl)c(S(N)(=O)=O)c1	2.02% [at 42.5 µM]
COC(=O)CCC(=O)O	1.66%
CC(C)COC(=O)COc1ccc(Cl)cc1Cl	3.37%
C=C(C)[C@@H]1CC[C@@H](C)C[C@@H]1O	-4.54%

Structure (SMILES)	activity change, negative = inhibition
Nc1ccc(S(=O)(=O)Nc2ccccn2)cc1	-4% [at 42.5 µM]
C=CCOC(=O)c1ccc(C(=O)OCC=C)c(C(=O)OCC=C)c1	-6.99%
O=C(O)Cc1cccc(-c2cc(CCCCCCc3ccc(O[C@H]4O[C@H](CO)[C@@H](O)[C@H](O)[C@@H]4O)c(-c4cccc(CC(=O)O)c4)c3)ccc2O[C@H]2O[C@H](CO)[C@@H](O)[C@H](O)[C@@H]2O)c1	0.203% [at 0.349 µM]
O=S(=O)(O)c1cc(O)ccc1O	9.85%
CCCCC(C)C(=O)O (stereo not given)	0.693%
NS(=O)(=O)c1cc2c(cc1Cl)NC(CC1CCCC1)NS2(=O)=O (stereo not given)	4.15% [at 42.5 µM]
CCCCCCCCCCCCCCCCCCN(C)C	14.6% [at 42.5 µM]
CC(=O)OCC(=O)[C@@]1(O)[C@H](OC(C)=O)C[C@H]2[C@@H]3CCC4=CC(=O)C=C[C@]4(C)[C@@]3(F)[C@@H](O)C[C@@]21C	-0.915% [at 42.5 µM]
C=CCOCC(O)CCl (stereo not given)	0.879%
CCOC(=O)CCc1ccccc1	5%
Nc1cc(C(=O)O)ccc1Cl	1.16%
c1ccccc1	0.0352%
FC(F)(F)c1ccc(Cl)cc1Cl	-1.41%
CC(C)(C)c1ccc(C=O)cc1	3.85%
O=C(O)c1ccccc1C(=O)OCc1ccccc1	8.76%
C[C@@H]1C[C@H]2[C@@H]3C[C@H](F)C4=CC(=O)C=C[C@]4(C)[C@@]3(F)[C@@H](O)C[C@]2(C)[C@@]1(O)C(=O)CO	-4.77% [at 42.5 µM]
O=S1(=O)CCCC1	-1.19%
O=c1[nH]c(=O)c2ccccc2o1	2.87% [at 42.5 µM]
